Assay outcomes as filed in PubChem BioAssay.
An excerpt weighted towards active compounds, which were near 4% of everything screened.
D1 antag: blocks dopamine activation of the human D1 receptor; P21728; HEK293 TREx D1 cells, calcium flux, dopamine EC80; stronger effect = lower value; activity change, negative = inhibition, % at 10 µM; 360,000 compounds, 3.2% hits; AID 504652; in the data active means activity change below about -30%
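Antagonism measured as reduced calcium response to an EC80 dopamine addition following 180 s compound pre-read; cells were inducible HEK293 Trex D1 plated overnight at 30 C, read kinetically at 1 cycle/sec.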
D1 agonist: human D1 receptor agonism | P21728 | HEK293 T-REx D1 cells, calcium flux, agonist mode | activation, % at 2 µM | 360,000 compounds, 1% hits
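Tetracycline-induced HEK293 TREx D1 cells, force-coupled to calcium signalling, were dye-loaded with a no-wash calcium kit. Compound was pin-added after a 10 s baseline. Fluorescence was read kinetically at 1 cycle/s for 180 s, with calcium rises flagged as agonism.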
GRP78 ERSR act: ER stress response induction in glioma; Potency, µM, hits mostly activators; U87-MG GRP78 promoter luciferase reporter, 16 h; AID 602332; 420,000 compounds, 0.02% hits; active means well fitted activation curve with a large enough effect; further: series mostly up to about 76 µM; nearly all actives have a fitted effect of over 35% in size
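ERSR induction read as luciferase luminescence (Bright-Glo, 10 min at room temperature) in stably transfected human U87-MG glioma cells exposed to compounds for 16 h, using GRP78 as sensor.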
TRHR agonist: TRH receptor (human) agonism; P34981; TRHR cells, calcium flux fluo-8, FDSS agonist mode; activation, % at 2 µM; 360,000 compounds, 0.18% hits; AID 493084
Target sequence (P34981 whole entry, looked up): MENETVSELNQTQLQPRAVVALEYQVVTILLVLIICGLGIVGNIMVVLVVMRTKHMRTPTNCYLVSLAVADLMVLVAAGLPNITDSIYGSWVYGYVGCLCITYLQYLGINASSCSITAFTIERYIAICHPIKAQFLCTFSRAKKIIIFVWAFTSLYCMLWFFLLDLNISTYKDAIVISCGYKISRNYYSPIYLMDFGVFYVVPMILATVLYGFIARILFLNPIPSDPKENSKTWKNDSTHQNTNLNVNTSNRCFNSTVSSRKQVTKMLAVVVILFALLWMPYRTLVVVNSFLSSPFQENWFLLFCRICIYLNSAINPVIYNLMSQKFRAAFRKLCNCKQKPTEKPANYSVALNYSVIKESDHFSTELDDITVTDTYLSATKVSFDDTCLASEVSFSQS
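Fluo-8-loaded TRHR cells; 10 s baseline, compound added, kinetic Ca2+ fluorescence read 1/s, agonist mode.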
TRHR enhancer: TRH receptor (human) allosteric enhancement | TRHR cells, fluo-8 calcium fluorescence, EC20 TRH enhancement | enhancement, % at 2 µM | 360,000 compounds, 0.66% hits; in the data active means enhancement above about 30%
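TRHR-expressing cells loaded with fluo-8 calcium dye were read kinetically (ex 480/em 530) during compound addition, then stimulated with an EC20 of TRH (10 nM final). Enhancement of the Gq-mediated intracellular calcium response was scored.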
D1 potentiator: enhances dopamine response at the human D1 receptor; P21728; HEK293 TREx D1 cells, calcium flux, dopamine EC20 potentiation; potentiation, % at 10 µM; 360,000 compounds, 0.036% hits; AID 504651; in the data active means potentiation above about 30%
A number is an active result; i = inactive; ? = inconclusive; nt = no result given; ! = not active in a repeat. Unless noted, no stated cut-off is given here; in the data, active means activation above about 30%; inactive means the rest.

SMILES | D1 antag | D1 agonist | GRP78 ERSR act | TRHR agonist | TRHR enhancer | D1 potentiator
CCn1nc(C)c(CNC(=O)CCc2nnc(Cc3c[nH]c4ccccc34)o2)c1C | -48.6 | i | i | i | i | i
CCCc1nc(C)cc(N2CCN(c3ccccc3)CC2)n1 | i | i | i | i | i | i
CCOc1ccc(N/C(SC)=C(/C#N)C(N)=O)cc1 | -51.6 | i | i | i | i | i
CCOC(=O)CC1C(=O)NCCN1C(=O)c1ccc(C)cc1 (stereo unspecified) | i | i | i | i | i | i
O=[N+]([O-])c1cc(S(=O)(=O)NC2=NCCCCC2)ccc1NCC1CCCCC1 | -33 | i | i | i | i | i
CCCS(=O)(=O)c1ncc(Cl)c(C(=O)N(Cc2ccccc2)Cc2ccco2)n1 | -42.6 | i | i | i | i | i
Cc1ccccc1-c1noc(CNC(=O)COc2ccccc2)n1 | i | i | i | i | i | i
COc1ccc(C(=O)Nc2ccc3c(c2)nc(CCNC(C)=O)n3C)cc1 | i | i | i | i | 31.2 | i
Cc1cc(C)c(C(=O)COC(=O)Cn2c(C)csc2=O)cc1C | -36 | i | i | i | i | i
O=C(NCc1ccc(F)cc1)c1ccc(Nc2nc3ccccc3n3nnnc23)cc1 | -30 | i | i | i | i | i
Cc1ccc(C(=O)N/N=C/C=C/c2ccccc2)cc1 | -35.6 | i | i | i | i | i
Cc1ccc(C(=O)CCC(=O)OCC(=O)Nc2nnc(-c3ccccc3)o2)cc1 | -50.0 | i | i | i | 40.5 | i
Cc1occc1C(=O)N/N=C/C=C/c1ccccc1 | i | i | i | i | i | i
CC(C)(C)C1CCC(=NNC(=S)Nc2cccnc2)CC1 (stereo unspecified) | i | i | i | i | i | i
CC(C)(C)OC(=O)NCCCCCc1nnc(SCc2cccc(F)c2)o1 | -36 | i | i | i | i | i
COC(=O)CN(c1ccccc1C)S(C)(=O)=O | -37.9 | i | i | i | i | i
Cc1nnc(N)nc1C | -38 | i | i | i | i | i
O=C(O)CC1SC(=Nc2ccc(O)cc2)NC1=O (stereo unspecified) | -31 | i | i | i | i | i
CCOc1ccccc1NC(=S)N1CCCCCC1 | -37 | i | i | i | i | i
COC(=O)c1ccc(N2CCN(S(=O)(=O)c3ccc(C)cc3)CC2)c([N+](=O)[O-])c1 | i | i | i | i | i | i
CN1C(=O)CC(C(=O)Nc2ccc(C(=O)O)cc2)SC1=Nc1ccc(Cl)cc1 (stereo unspecified) | i | i | i | i | i | i
CCOC(=O)N1CCC(Nc2c(NCCCN(CC)Cc3ccccc3)c(=O)c2=O)CC1 | i | i | i | i | i | nt
Cc1ccc(Cl)cc1-n1ncc2c(NCc3ccc(F)cc3)ncnc21 | -61 | 77 | ? | i | i | i
CC(=O)Nc1ccc(S(=O)(=O)NCCOc2ccc(Cl)cc2C)cc1 | i | i | i | i | i | i
Cn1nnnc1SCC1=C(C(=O)O)N2C(=O)[C@@H](NC(=O)[C@H](OC=O)c3ccccc3)[C@H]2SC1 | nt | nt | i | nt | nt | nt
SMILES | D1 antag | D1 agonist | GRP78 ERSR act | TRHR agonist | TRHR enhancer | D1 potentiator
Cc1ccc(CC(=O)NCc2nc(-c3cccc(C)c3)no2)cc1 | i | i | i | i | i | i
O=C(NCC1CCCO1)c1cccc(NC(=O)c2ccccc2)c1 (stereo unspecified) | -31 | i | i | i | i | i
Nc1ccc(/C=C/c2ccnc3ccccc23)c(N)c1 | nt | nt | i | nt | nt | nt
COc1ccc(Nc2cc(C)nc(-n3nc(C)cc3C)n2)cc1Cl | -34 | i | i | i | i | i
CC(C)(C)N1C(=O)[C@H]2[C@H]3[C@H](O)[C@H](O)C/C(=N/NC(=O)OCc4ccccc4)[C@@H]3CC[C@@H]2C1=O | nt | nt | i | nt | nt | nt
Cc1oc(-c2cccc(Cl)c2)nc1CN1CCCC(C(=O)N2CCN(c3ccc(F)cc3)CC2)C1 (stereo unspecified) | -64 | 35 | i | i | i | i
CCN(Cc1ccncc1)Cc1ccc2c(c1)CN(C(=O)c1ccc(C)cc1)CCO2 | nt | nt | i | nt | nt | nt
CCCNC(=S)Nc1cccc(C(F)(F)F)c1 | i | i | i | i | i | i
CCCC[C@H](NC(C)=O)C(=O)N[C@@H](CCC(=O)O)C(=O)N[C@@H](Cc1cnc[nH]1)C(=O)N[C@H](Cc1ccccc1)C(=O)N[C@@H](CCCN=C(N)N)C(=O)N[C@H](Cc1c[nH]c2ccccc12)C(=O)NCC(N)=O | nt | nt | i | nt | nt | nt
Cn1cccc1C(=O)N1CCC[C@@]2(CCN(c3ncccn3)C2)C1 | nt | nt | i | nt | nt | nt
O=C(/C=C/c1ccc(F)cc1)NC(Cc1c[nH]c2ccccc12)C(=O)O (stereo unspecified) | i | i | i | i | i | i
Cc1c(C(=O)N(C)C2CCOC2)sc2ncnc(NCc3ccc4c(c3)OCO4)c12 (stereo unspecified) | nt | nt | i | nt | nt | nt
COc1cccc(CNC(=O)CCNS(=O)(=O)c2cccc3nsnc23)c1 | -73.3! | i | i | i | i | i
COc1cccc(/C=N/NC(=O)c2ccc(-c3ccccc3)cc2)c1O | i | i | i | i | i | i
O=C1CC(SC2=NCCS2)C(=O)N1c1ccc(Br)cc1 (stereo unspecified) | i | 44 | i | i | i | i
CCN(c1ccccc1)c1nnc(NC(=O)Nc2ccc(C)cc2)s1 | -34 | i | i | i | i | i
CCC(C)NC(=O)C1CCN(S(=O)(=O)c2cccc3nonc23)CC1 (stereo unspecified) | i | i | i | i | 31 | i
COc1ccc(S(=O)(=O)NCc2ccccn2)cc1OC | i | i | i | i | i | i
CCCCCCCCCCCCCC(=O)N[C@H](C)[C@@H](O)c1ccccc1 | nt | nt | i | nt | nt | nt
Cc1cc(SCC(=O)Nc2ccc(O)cc2)n2nc(C)c(-c3ccccc3)c2n1 | -49.9 | i | i | i | i | i
CCOC(=O)N1CCc2c(sc3nc[nH]c(=O)c23)C1 | -31 | i | i | i | i | i
CCN(N=O)c1ccc(/C=C2\C=Cc3ccccc32)cc1 | nt | nt | i | nt | nt | nt
CCOc1ccc(-n2c(SCC(=O)Nc3ccccc3OC)nc3c(oc4ccccc43)c2=O)cc1 | i | i | i | i | i | i
O=C(c1ccccc1NS(=O)(=O)c1ccc(Br)cc1)N1CCOCC1 | -33.0 | i | i | i | i | i
CC(=O)N(CN1C(=O)c2ccccc2C1=O)c1ccc2c(c1)oc1ccccc12 | i | i | i | i | i | i
CCN(C/C=C/C#CC(C)(C)C)Cc1cccc(OCc2cc(-c3ccsc3)cs2)c1 | nt | nt | i | nt | nt | nt
Cc1cccc(-n2ncc3c(NC4CCCCC4)ncnc32)c1 | i | i | i | i | i | i
Cc1cccc(N2CCN(C(c3ccncc3)c3nnnn3C(C)(C)C)CC2)c1C (stereo unspecified) | -40.3 | i | i | i | i | i
N#CC1=C2SCN(C3CCCCC3)CN2C(=O)CC1c1ccc(Cl)cc1 (stereo unspecified) | -60 | i | i | i | i | i
